Results on four compounds are retold here after PubChem BioAssay.

Inconclusive results are not listed. Active and inactive are the calls of the source.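 Rule for the calls, unless noted: active = percent response above a set limit, the screen-wide mean plus 3 SD (cut at about 130% in these data); inactive = the rest.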

The nature of test [1]: yeast TOR pathway RPL19A-GFP modulators, primary screen, cell-based, S. cerevisiae, multiplex flow cytometry (AID 1862; in the data active = percent of DMSO control GFP below about 86%;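 note: lower values mimic rapamycin by blocking the RPL19A rise seen in DMSO cells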). The following applies: S. cerevisiae RPL19A-GFP strain, flow cytometry fluorescence, 3 h; at 10 µM; stronger effect = lower value.
Test [2] can be described thus: modulators of MEP2-GFP levels in yeast, primary screen, S. cerevisiae, multiplex flow cytometry (AID 1867;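 active = GFP response, as percent of the DMSO control, above the screen-wide mean plus 3 SD, about 139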;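 note: median GFP channel fluorescence of barcode-gated MEP2-GFP cells measured by flow cytometry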). To be noted: S. cerevisiae MEP2-GFP strain, 3 h, at 10 µM, stronger effect = higher value, 100% means same as DMSO wells. A general note: In flow cytometry, cells or beads pass a laser one at a time.
Test [3] can be described thus: modulators of CIT2-GFP expression in yeast, primary screen, S. cerevisiae, GFP fusion, multiplex flow cytometry (AID 1870).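 Note: barcoded CIT2-GFP strain pooled with four other GFP strains with rapamycin as positive control; median GFP fluorescence per well over plate mean of DMSO wells so 100% = DMSO.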 The following applies: 3 h, at 10 µM, stronger effect = higher value.
Test [4] can be described thus: modulators of LAP4-GFP expression in yeast, primary screen, S. cerevisiae, multiplex flow cytometry (AID 1873;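 active = GFP signal, as percent of the solvent control, above the screen mean plus 3 SD, about 149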). To be noted: 3 h, at 10 µM, stronger effect = higher value.
Test [5] in a line: modulators of AGP1-GFP expression in yeast TOR pathway, primary screen, cell-based, multiplex flow cytometry, S. cerevisiae (AID 1887;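 active = GFP signal above the screen-wide mean plus 3 SD, that is over about 124.5% of the solvent control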;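 note: AGP1-GFP fusion strain of S. cerevisiae within a five-strain barcoded multiplex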). To be noted: 3 h, at 10 µM, stronger effect = higher value.
The nature of test [6]: inhibitors of CD8+ T cell-vesicle binding, pilot screen, LFA-1/ICAM-1 modulator project, MLPCN validation set, flow cytometry (AID 2523;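 active = response below a set limit, under 55% cells CD8-positive and vesicle-bound, and CD8 cells' 90th-percentile brightness under 279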;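 for vesicle binding response: mean PE anti-B7-1 fluorescence of CD8+ cells relative to row control; 100% = QL9-loaded vesicles with DMSO vehicle in the same plate row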). To be noted: 2C mouse CD8+ T cells, at 7 µM, stronger effect = lower value; double positive events: measured here: CD8+/vesicle+ event percentage.
The target of test [7] is Integrin beta-1 (Homo sapiens) + Integrin alpha-4 (Homo sapiens) (UniProt P13612+P05556). As to the kind of experiment: inhibition of HUTS-21 binding to VLA-4, pilot screen, VLA-4 allosteric modulator project, U937 cells, HUTS-21 mAb, flow cytometry, validation set (AID 2674;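 active = inhibition above 50%, about 3 SD of the validation set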;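 note: antibody binding induced by the VLA-4 ligand LDV present at three times its Kd; 0% = LDV ligand with antibody and no compound and 100% = antibody without LDV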). To be noted: HUTS-21 LIBS mAb binding, at 6.7 µM, stronger effect = higher value, binding induced by LDV ligand.

Test [8] is described as follows: superoxide lowering in aged yeast cells, pilot screen, validation compound set (AID 2706;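 active = superoxide response below 65% of plate, a cut near 3 SD across the whole screen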;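 note: yeast exposed to compound for one week at 30 degrees C before staining; 100% = mean of all compound wells on the same plate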). To be noted: S. cerevisiae aging, superoxide DHE fluorescence; at 10 µM; stronger effect = lower value.
Test [9] deals with Beta-adrenergic receptor kinase 1 (Homo sapiens) (UniProt P25098). Briefly: GRK2 binders displacing RNA aptamer, biochemical, validation, human GRK2, bead flow cytometry (AID 488806;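 active = aptamer binding inhibition above 30%, about 3 SD of noise from non-fluorescent compounds; inactive = inhibition at or below 30%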). To be noted: bead-bound GRK2, FAM-aptamer displacement, at 10 µM, stronger effect = higher value.
Test [10] deals with Beta-2 adrenergic receptor (Homo sapiens) (UniProt P07550). As to the kind of experiment: beta2AR agonists driving receptor internalization, pilot screen, cell-based, FAP fluorogen, flow cytometry, validation set (AID 504459;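 active = percent response above 42, roughly 3 SD of non-fluorescent test compounds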;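 note: agonist-driven loss of surface beta2AR via internalization measured by FAP dye flow cytometry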). To be noted: Am2.2-beta2AR cells, FAP surface receptor flow cytometry; at 10 µM; stronger effect = higher value.
Test [11] concerns the target AP-2 complex subunit beta (Homo sapiens) (UniProt P63010). As to the kind of experiment: inhibitors of arrestin peptide binding to AP2, pilot screen, biochemical, validation set, GST-AP2 beads, flow cytometry (AID 504541;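 active = inhibition above 54%, about 3 SD of non-fluorescent compounds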;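 note: AP2 carries R879A mutation and is captured from E. coli lysate; bead-bound FITC arrestin peptide fluorescence measuring arrestin peptide binding to AP2; 0% = DMSO wells and 100% = excess unlabeled arrestin peptide control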). The following applies: FITC arrestin peptide, at 10 µM, stronger effect = higher value, AP2 beta2 appendage fragment, R879A mutant.
Test [12] in a line: yeast V-ATPase proton transport modulators, S. cerevisiae, pHLuorin, HTS validation (AID 504600; in the data active = response above about 15%;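 note: plate controls were DMSO for no effect and reference compound for full effect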). The following applies: S. cerevisiae pHLuorin cytosolic pH, at 10 µM, stronger effect = higher value.
For test [13], the system named is anti-desmoglein-3 scFv antibody binding to human DSG3. Briefly: inhibitors of anti-DSG3 scFv binding to DSG3, pilot screen, biochemical, validation compound set, bead-based, flow cytometry (AID 588368;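 active = binding below the plate cutoff, the plate median minus 3 SD, with a reading above zero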;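 note: signal is the median channel fluorescence of bead-bound GFP antibody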). To be noted: Protein G beads, DSG3-Fc, scFv-GFP binding, at 10 µM, stronger effect = lower value.
The nature of test [14]: inhibitors of fungal efflux pumps CDR1, CDR2, MDR1, pilot screen, validation compound set, multiplex, phenotypic (AID 588506;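 active = efflux inhibition above 0.42, the validation set average plus 4 SD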;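 note: Nile Red retained in cells so higher fluorescence means more efflux inhibition; 0 = negative control wells and 1 = enniatin B 25 µM full block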). The following applies: S. cerevisiae pump-expressing triplex, Nile Red efflux flow cytometry; at 10 µM; stronger effect = higher value; the pumps come from Candida albicans.
Test [15] deals with ATP-binding cassette sub-family B member 6 (Homo sapiens) (UniProt Q9NP58). As to the kind of experiment: ABCB6 transporter inhibitors, pilot screen, K562-ABCB6 cells, flow cytometry, validation set (AID 588550;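 active = inhibition above the screen-wide mean plus 3 SD, about 51%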;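 note: 0% = DMSO wells and 100% = benzethonium chloride 70 µM positive control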). The following applies: K562-ABCB6 porphyrin accumulation, 1 h, at 10 µM, stronger effect = higher value.
Test [16] in a line: promoters of myeloid differentiation in arrested cells, primary screen, cell-based, GFP/MAC1 double positive, flow cytometry, validation set (AID 588685;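 active = differentiation response of at least 50%, scaled between solvent and reference control, from cells with both markers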;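 note: compound exposure lasts four days before antibody staining and flow analysis; 0% = DMSO wells and 100% = 5 µM fulvestrant positive control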). To be noted: ER-HoxA9 marrow cells, stronger effect = higher value, normalized: vehicle 0, fulvestrant 100.

AP-2 complex subunit beta (Homo sapiens), sequence (P63010 whole entry, looked up, the tested form may be a part, one chain of several): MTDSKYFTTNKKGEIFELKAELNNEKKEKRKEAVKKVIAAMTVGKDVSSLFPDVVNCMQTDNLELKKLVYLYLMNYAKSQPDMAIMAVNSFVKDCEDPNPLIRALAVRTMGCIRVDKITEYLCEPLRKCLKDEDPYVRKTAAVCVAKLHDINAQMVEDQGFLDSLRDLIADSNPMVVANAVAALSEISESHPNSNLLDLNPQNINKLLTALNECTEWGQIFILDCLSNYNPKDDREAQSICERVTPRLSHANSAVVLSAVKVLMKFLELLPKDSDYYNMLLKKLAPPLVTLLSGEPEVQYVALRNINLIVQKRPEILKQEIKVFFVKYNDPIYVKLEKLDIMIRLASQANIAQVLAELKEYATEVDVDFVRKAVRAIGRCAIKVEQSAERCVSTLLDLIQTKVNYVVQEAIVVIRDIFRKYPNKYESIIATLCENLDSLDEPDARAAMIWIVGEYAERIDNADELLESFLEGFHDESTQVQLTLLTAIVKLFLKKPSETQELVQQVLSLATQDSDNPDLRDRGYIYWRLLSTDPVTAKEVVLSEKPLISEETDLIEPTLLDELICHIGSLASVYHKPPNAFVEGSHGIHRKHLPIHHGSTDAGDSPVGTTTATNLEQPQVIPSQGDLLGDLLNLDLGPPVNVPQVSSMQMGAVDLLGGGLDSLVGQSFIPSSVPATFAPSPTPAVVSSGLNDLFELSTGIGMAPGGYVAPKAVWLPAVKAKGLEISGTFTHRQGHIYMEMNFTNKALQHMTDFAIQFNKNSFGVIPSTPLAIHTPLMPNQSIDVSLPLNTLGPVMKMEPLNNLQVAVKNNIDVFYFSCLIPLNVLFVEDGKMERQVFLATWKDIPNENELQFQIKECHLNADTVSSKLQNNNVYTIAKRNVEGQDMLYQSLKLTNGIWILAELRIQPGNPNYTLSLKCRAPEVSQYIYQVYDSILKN
Beta-2 adrenergic receptor (Homo sapiens), sequence (P07550 whole entry, looked up): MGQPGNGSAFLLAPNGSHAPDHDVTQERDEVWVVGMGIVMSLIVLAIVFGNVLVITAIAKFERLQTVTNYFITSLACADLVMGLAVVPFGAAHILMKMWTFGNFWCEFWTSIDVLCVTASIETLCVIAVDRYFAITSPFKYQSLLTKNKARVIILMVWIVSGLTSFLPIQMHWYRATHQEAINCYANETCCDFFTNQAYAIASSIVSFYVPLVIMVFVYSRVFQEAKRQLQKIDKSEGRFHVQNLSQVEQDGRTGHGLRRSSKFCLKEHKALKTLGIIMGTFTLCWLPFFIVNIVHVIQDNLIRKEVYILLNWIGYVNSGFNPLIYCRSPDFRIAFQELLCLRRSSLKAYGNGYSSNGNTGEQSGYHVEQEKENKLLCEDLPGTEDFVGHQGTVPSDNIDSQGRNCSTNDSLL
Integrin beta-1 (Homo sapiens) + Integrin alpha-4 (Homo sapiens), sequence (P05556 whole entry, looked up): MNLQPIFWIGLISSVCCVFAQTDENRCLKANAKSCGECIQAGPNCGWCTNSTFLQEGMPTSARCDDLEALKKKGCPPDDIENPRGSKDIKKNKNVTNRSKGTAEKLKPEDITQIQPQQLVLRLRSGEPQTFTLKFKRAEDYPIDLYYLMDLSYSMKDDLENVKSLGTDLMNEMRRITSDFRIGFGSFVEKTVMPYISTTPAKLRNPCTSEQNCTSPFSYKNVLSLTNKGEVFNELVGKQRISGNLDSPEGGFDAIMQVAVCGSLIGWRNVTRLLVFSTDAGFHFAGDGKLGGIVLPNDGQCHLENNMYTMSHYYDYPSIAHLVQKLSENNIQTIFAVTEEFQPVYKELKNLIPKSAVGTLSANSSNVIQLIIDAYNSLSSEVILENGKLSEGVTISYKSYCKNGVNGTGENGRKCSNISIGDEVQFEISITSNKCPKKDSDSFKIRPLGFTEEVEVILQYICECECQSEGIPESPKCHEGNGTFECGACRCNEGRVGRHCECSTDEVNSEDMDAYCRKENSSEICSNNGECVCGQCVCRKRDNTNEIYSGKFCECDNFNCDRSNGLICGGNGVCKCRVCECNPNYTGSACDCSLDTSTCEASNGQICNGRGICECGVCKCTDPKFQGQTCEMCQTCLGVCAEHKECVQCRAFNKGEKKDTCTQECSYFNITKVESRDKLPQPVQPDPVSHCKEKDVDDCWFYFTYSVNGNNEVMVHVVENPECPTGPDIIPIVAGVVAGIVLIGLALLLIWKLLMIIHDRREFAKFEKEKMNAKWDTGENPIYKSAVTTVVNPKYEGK
Integrin beta-1 (Homo sapiens) + Integrin alpha-4 (Homo sapiens), sequence (P13612 whole entry, looked up): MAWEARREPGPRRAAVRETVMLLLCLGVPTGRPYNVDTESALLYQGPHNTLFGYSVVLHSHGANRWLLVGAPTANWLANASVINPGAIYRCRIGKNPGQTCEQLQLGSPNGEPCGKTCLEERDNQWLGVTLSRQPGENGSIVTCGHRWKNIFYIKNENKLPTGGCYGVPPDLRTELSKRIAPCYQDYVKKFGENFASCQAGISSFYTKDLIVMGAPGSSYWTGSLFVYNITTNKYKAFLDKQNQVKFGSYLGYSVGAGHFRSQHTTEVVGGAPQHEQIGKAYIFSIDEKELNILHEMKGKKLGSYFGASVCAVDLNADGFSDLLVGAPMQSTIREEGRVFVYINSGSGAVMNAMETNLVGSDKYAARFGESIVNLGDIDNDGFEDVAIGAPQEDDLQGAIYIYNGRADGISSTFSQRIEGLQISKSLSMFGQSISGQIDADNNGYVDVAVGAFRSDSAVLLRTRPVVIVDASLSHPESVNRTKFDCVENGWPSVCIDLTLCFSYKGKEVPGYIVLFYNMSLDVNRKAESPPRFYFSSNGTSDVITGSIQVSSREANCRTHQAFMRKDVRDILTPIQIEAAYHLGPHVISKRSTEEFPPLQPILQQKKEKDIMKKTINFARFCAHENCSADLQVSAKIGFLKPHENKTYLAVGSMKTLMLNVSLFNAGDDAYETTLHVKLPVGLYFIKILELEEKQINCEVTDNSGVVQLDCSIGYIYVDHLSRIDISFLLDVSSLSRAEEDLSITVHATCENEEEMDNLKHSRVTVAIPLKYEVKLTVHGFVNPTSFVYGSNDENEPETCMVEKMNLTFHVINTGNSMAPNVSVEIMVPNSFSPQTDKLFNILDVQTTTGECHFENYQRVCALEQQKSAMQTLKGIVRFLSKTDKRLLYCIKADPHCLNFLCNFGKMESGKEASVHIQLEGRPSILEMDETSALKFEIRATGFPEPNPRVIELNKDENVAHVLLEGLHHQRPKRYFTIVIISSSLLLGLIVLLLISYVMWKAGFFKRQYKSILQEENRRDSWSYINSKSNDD
Beta-adrenergic receptor kinase 1 (Homo sapiens), sequence (P25098 whole entry, looked up): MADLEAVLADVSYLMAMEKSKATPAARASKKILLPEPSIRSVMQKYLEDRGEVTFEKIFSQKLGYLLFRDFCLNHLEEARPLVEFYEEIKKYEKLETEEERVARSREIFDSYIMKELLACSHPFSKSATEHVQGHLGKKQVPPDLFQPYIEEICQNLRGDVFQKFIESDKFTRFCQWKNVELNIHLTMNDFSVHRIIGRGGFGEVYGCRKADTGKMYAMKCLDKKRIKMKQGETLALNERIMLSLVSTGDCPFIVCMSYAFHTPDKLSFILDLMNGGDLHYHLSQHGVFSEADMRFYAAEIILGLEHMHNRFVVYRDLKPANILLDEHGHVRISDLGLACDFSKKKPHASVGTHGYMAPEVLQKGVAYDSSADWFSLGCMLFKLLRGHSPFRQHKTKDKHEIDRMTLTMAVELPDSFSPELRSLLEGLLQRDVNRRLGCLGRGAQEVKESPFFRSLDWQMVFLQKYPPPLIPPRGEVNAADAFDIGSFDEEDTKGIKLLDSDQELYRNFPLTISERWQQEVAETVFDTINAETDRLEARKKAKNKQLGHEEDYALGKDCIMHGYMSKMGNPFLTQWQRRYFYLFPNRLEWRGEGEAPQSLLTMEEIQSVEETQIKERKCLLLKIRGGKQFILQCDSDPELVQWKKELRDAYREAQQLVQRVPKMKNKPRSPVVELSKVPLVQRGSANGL
ATP-binding cassette sub-family B member 6 (Homo sapiens), sequence (Q9NP58 whole entry, looked up): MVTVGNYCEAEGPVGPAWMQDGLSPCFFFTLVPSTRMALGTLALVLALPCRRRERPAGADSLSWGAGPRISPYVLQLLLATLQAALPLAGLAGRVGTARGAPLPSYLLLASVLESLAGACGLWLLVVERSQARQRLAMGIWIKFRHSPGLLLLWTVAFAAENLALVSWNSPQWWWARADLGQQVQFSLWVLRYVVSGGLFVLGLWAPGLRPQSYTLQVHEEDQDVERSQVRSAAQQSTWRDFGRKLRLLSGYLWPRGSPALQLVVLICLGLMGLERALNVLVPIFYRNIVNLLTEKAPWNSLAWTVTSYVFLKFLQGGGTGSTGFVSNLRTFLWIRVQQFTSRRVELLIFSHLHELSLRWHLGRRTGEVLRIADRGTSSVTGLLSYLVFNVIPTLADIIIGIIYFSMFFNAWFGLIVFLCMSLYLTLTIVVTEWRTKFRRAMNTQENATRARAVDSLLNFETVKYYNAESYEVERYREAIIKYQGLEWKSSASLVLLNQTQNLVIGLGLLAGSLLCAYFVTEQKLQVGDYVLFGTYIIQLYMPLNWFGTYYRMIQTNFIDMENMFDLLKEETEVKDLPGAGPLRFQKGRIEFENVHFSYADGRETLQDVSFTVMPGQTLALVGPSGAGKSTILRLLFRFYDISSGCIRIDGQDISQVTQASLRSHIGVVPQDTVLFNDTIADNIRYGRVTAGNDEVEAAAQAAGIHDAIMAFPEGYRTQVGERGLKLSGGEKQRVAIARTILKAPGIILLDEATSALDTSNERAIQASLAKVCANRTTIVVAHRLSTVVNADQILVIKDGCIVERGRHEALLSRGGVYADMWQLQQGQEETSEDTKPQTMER

As for `COC(=O)c1ccc2c(c1)C(=O)/C(=C/c1ccc(O)cc1)O2`, the percent of DMSO control GFP in [1] was 95.4% (inactive). Moreover, the values for the GFP response vs DMSO in test [2] and in test [4] were 109% (inactive) and 111% (inactive), respectively. In addition, in test [3], the percent response of DMSO control is 92% (inactive). Also, the GFP response, % of DMSO in [5] is 95.5% (inactive). Further, the double positive events in [6] worked out at 59%. In [6], the vesicle binding response was 90.4% (inactive). Also, the inhibition (commonly the change of the read-out against control, counted positive when it falls) in test [7] was -8.62% (inactive); in [11], 6.94% (inactive); in test [15], 2% (inactive). In addition, the superoxide response (% of plate) in test [8] is 102% (inactive). The aptamer binding inhibition in test [9] was 2% (inactive). In addition, the response in test [10] is -5.34% (inactive); in test [12] it was -1.86% (inactive). For the same compound, in test [13], the binding (% of control) is 100% (inactive). Further, the efflux inhibition (fraction of control) in test [14] is 0.19 (inactive). The differentiation response in test [16] was -26.4% (inactive).

In the case of `Cc1oc2c(O)c(O)ccc2c(=O)c1-c1ccccc1`, in [1], the percent of DMSO control GFP was 87.8% (inactive). Further, the GFP response vs DMSO in test [2] was 107% (inactive); in test [4], 74.3% (inactive). Besides, the percent response of DMSO control in test [3] is 106% (inactive). Further, in test [5], the GFP response, % of DMSO is 90.8% (inactive). The compound also showed a double positive events in test [6] of 59.4%. The vesicle binding response in test [6] was 119% (inactive). The inhibition in test [7] is -1.3% (inactive); in test [11], -5.67% (inactive); in test [15], 9% (inactive). In test [8], the superoxide response (% of plate) is 110% (inactive). The aptamer binding inhibition in test [9] was 3% (inactive). In addition, the response is -8.83% (inactive) in test [10] and -1.26% (inactive) in [12]. Further, in [13], the binding (% of control) was 107% (inactive). For the same compound, the efflux inhibition (fraction of control) in test [14] is 0.45 (active). For the same compound, in [16], the differentiation response was -2.46% (inactive).

As to `COc1ccc(C(=O)CCN2CCc3cc(OC)c(OC)cc3C2)cc1`, the percent of DMSO control GFP in test [1] was 104% (inactive). Also, the GFP response vs DMSO was 116% (inactive) in test [2] and 70.3% (inactive) in test [4]. Further, the percent response of DMSO control in test [3] is 107% (inactive). Moreover, in test [5], the GFP response, % of DMSO is 99.7% (inactive). Moreover, the double positive events in test [6] was determined as 59%. For the same compound, the vesicle binding response in test [6] is 115% (inactive). Also, the inhibition in [7] was 1.12% (inactive); in [11] it was -1.91% (inactive); in test [15] it was 13% (inactive). For the same compound, the superoxide response (% of plate) in [8] was 111% (inactive). The aptamer binding inhibition in [9] is 2% (inactive). The figures for the response in [10] and in test [12] were 2.49% (inactive) and -2.28% (inactive), respectively. Also, in test [13], the binding (% of control) is 96.7% (inactive). Moreover, the efflux inhibition (fraction of control) in test [14] is 0.42 (inactive). Also, the differentiation response in [16] is 4.97% (inactive).

As for `O=C(CCCN1C(=O)/C(=C\c2cccc(Br)c2)SC1=S)Nc1cccnc1`, the percent of DMSO control GFP in [1] was 94.2% (inactive). Moreover, the GFP response vs DMSO in [2] is 104% (inactive); in test [4], 120% (inactive). Further, in test [3], the percent response of DMSO control was 95.8% (inactive). The GFP response, % of DMSO in test [5] is 95.8% (inactive). In test [6], this compound returned a double positive events of 57.4%. Besides, in test [6], the vesicle binding response was 211% (inactive). For the same compound, the inhibition in [7] was 2.3% (inactive); in [11] it was -4.08% (inactive); in [15], 5% (inactive). The superoxide response (% of plate) in test [8] was 98.5% (inactive). Further, the aptamer binding inhibition in test [9] was 2% (inactive). Also, the response in [10] was 10.2% (inactive); in test [12], -5.34% (inactive). Besides, the binding (% of control) in test [13] was 101% (inactive). In test [14], the efflux inhibition (fraction of control) was 0.01 (inactive). Also, in test [16], the differentiation response is -12% (inactive).
